Results reported in PubChem BioAssay (Tox21).
Inconclusive results are not listed. Active and inactive are the calls of the source. Unless noted, the call rests on the fitted dose curve; in most records, active means well fitted curve in the direction sought with a large enough effect in the repeat runs; inconclusive means weak or mixed curves; inactive means no such curve, though single readings can be large; an effect the other way counts as inactive or inconclusive.

Legend:
[1] = qHTS assay to identify small molecule agonists of H2AX (AID 1224845; active means well fitted activation curve with a large enough effect in the signal ratio in the repeat runs, not every such curve was filed as active; the % refers to the signal ratio)
How it was run: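 Wild-type CHO-K1 cells, plated overnight, exposed 3hr at 37C to 15 concentrations (0.76% DMSO final). Lysed, then HTRF anti-pH2AX (S139) cryptate and anti-H2AX-d2 antibodies, 24 hr room temperature; 665/620 nm emission read.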

[2] = qHTS assay to identify small molecule agonists of the hypoxia (HIF-1) signaling pathway (AID 1224846; active means well fitted activation curve with a large enough effect in the signal ratio in the repeat runs, not every such curve was filed as active; the % refers to the signal ratio)
How it was run: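 HRE-bla ME-180 beta-lactamase reporter cells in medium with 0.5% dialyzed FBS, pre-incubated 5 h then exposed to compounds 17 h at 37C, 5% CO2; reporter induction read with CCF4-AM FRET substrate.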

[3] = qHTS assay to identify small molecule agonists of H2AX - cell viability counter screen (AID 1224847; calls by dose curve; further: top concentration of the series differs between compounds; nearly all actives have a fitted effect of over 30% in size)
How it was run: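 Viability of CHO-K1 (wild type) cells after 3 hr compound exposure was measured by CellTiter-Glo luminescence.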

[4] = qHTS assay to identify small molecule antagonists of the estrogen related receptor (ERR) signaling pathway from Tox21 library (AID 1224848); further: nearly all actives have a fitted effect of over 50% in size; further: potency means the concentration at half of the fitted maximal effect
How it was run: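 Luminescent reporter read-out (ONE-Glo) from NTP's ERR cell line after 18 h treatment at 37 C with DMSO-dissolved Tox21 compounds; cells pre-plated 6 h beforehand at 2,000 per well.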

[5] = qHTS assay to identify small molecule agonists of the estrogen related receptor (ERR) signaling pathway from Tox21 library (AID 1224849; calls by dose curve; further: nearly all actives have a fitted effect of over 15% in size); conditions: ERR reporter cell line, ONE-Glo luciferase, 18 h; at 92.4 µM (top of the series) unless noted
How it was run: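 ERR reporter cells (NTP line) pre-incubated 6 hours at 37 C, then exposed to compounds for 18 hours at 37 C. ONE-Glo luciferase luminescence was read after 30 minutes at room temperature.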

[6] = qHTS RealTime-Glo MT Cell Viability Assay in HepG2 cells - 24 hour (AID 1224867); further: nearly all actives have a fitted effect of over 50% in size
How it was run: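 Luminescence read-out: viable HepG2 cells reduce a prosubstrate to a NanoLuc substrate, giving a signal proportional to live cell number. Reads taken at 0, 8, 16, 24, 32 and 40 h of compound exposure at 37 C.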

[7] = qHTS RealTime-Glo MT Cell Viability Assay in HEK293 cells - 32 hour (AID 1224868); further: nearly all actives have a fitted effect of over 50% in size; further: potency means the concentration at half of the fitted maximal effect
How it was run: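 Nonlytic real-time viability readout: viable cells convert prosubstrate to NanoLuc substrate, giving luminescence proportional to live cell number. HEK293, 600 cells/well, compound added after 5 h, continuous culture at 37 C.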

[8] = A CellTox Green Cytotoxicity Assay to monitor cytotoxicity in HEK293 cells - 0 hour (AID 1224869); further: nearly all actives have a fitted effect of over 50% in size
How it was run: (§1)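 HEK293 cells, 600/well, were preincubated 5 hours and then exposed to compounds at 37 C for up to 40 hours. A cell-impermeant cyanine dye staining dead-cell DNA was read by fluorescence at 0, 8, 16, 24, 32 and 40 h time points.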

[9] = qHTS RealTime-Glo MT Cell Viability Assay in HepG2 cells - 40 hour (AID 1224870); further: nearly all actives have a fitted effect of over 50% in size
How it was run: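 HepG2 cells (600/well) mixed with RealTime-Glo MT reagent, settled 5 h at 37 C/5% CO2 before compound addition. Nonlytic NanoLuc luminescence from viable-cell prosubstrate reduction read repeatedly during 40 h treatment at 37 C.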

[10] = A CellTox Green Cytotoxicity Assay to monitor cytotoxicity in HEK293 cells - 40 hour (AID 1224871); further: nearly all actives have a fitted effect of over 45% in size
How it was run: as §1
On the % scale 0 is the no-effect control and ±100 the full control effect.

CCCCCCCC/C=C/CCCOC(C)=O
inactive: Potency [1] | outcome [2] | Potency [3] | Potency [4] | activity change, positive = activation [5] 1.58% | Potency [6] | Potency [7] | Potency [8] | Potency [9] | Potency [10]

CC1=CCC(=O)O1
inactive: Potency [1] | outcome [2] | Potency [3] | Potency [4] | activity change, positive = activation [5] 8.22% | Potency [6] | Potency [7] | Potency [8] | Potency [9] | Potency [10]

CO[Si](CCC1CCC2OC2C1)(OC)OC (configuration not stated)
inactive: Potency [1] | outcome [2] | Potency [3] | Potency [4] | activity change, positive = activation [5] 0.732% | Potency [6] | Potency [7] | Potency [8] | Potency [9] | Potency [10]

CC1(C)C(=O)N(Br)C(=O)N1Br
inactive: Potency [1] | outcome [2] | Potency [3] | Potency [4] | activity change, positive = activation [5] 3.41% | Potency [6] | Potency [7] | Potency [8] | Potency [9]

CCO[Si](C)(C)OCC
inactive: Potency [1] | outcome [2] | Potency [3] | Potency [4] | activity change, positive = activation [5] -0.643% | Potency [6] | Potency [7] | Potency [8] | Potency [9] | Potency [10]

OCCCCl
inactive: Potency [1] | outcome [2] | Potency [3] | Potency [4] | activity change, positive = activation [5] -6.99% | Potency [6] | Potency [7] | Potency [8] | Potency [9] | Potency [10]

CC1=CP(=O)(c2ccccc2)CC1 (configuration not stated)
inactive: Potency [1] | outcome [2] | Potency [3] | Potency [4] | activity change, positive = activation [5] -5.03% | Potency [6] | Potency [7] | Potency [8] | Potency [9] | Potency [10]

CCOC(=O)CC(C)O (configuration not stated)
inactive: Potency [1] | outcome [2] | Potency [3] | Potency [4] | activity change, positive = activation [5] -9.04% | Potency [6] | Potency [7] | Potency [8] | Potency [9] | Potency [10]

C=C(C)CCCC
inactive: Potency [1] | outcome [2] | Potency [3] | Potency [4] | activity change, positive = activation [5] 6.79% | Potency [6] | Potency [7] | Potency [8]

Cc1cccc(N(C)C)c1
inactive: Potency [1] | outcome [2] | Potency [3] | Potency [4] | activity change, positive = activation [5] -0.051% | Potency [6] | Potency [7] | Potency [8] | Potency [9] | Potency [10]

CC(COC(=O)c1ccccc1)OC(=O)c1ccccc1 (configuration not stated)
inactive: Potency [1] | outcome [2] | Potency [3] | Potency [4] | activity change, positive = activation [5] 6.72% | Potency [6] | Potency [7] | Potency [8] | Potency [9] | Potency [10]

CCCCOC(=O)C(C)CC (configuration not stated)
inactive: Potency [1] | outcome [2] | Potency [3] | Potency [4] | activity change, positive = activation [5] 6.06% | Potency [6] | Potency [8] | Potency [9]

Clc1cc(Cl)c(-c2c(Cl)c(Cl)cc(Cl)c2Cl)cc1Cl
inactive: Potency [1] | outcome [2] | Potency [3] | Potency [4] | activity change, positive = activation [5] 21.1% [at 42.5 µM] | Potency [6] | Potency [8] | Potency [10]

ClC/C=C\CCl
inactive: Potency [1] | outcome [2] | Potency [3] | Potency [4] | activity change, positive = activation [5] -4.37% | Potency [6] | Potency [8] | Potency [10]

Cc1ccc(CCn2c3c(c4cc(Cl)ccc42)CN(C)CC3)cn1
inactive: Potency [1] | outcome [2] | Potency [3] | Potency [4] | Potency [6] | Potency [8] | Potency [9] | Potency [10]
active: activity change, positive = activation [5] 48.3% [at 42.5 µM]

NC(=O)c1ccccc1N
inactive: Potency [1] | outcome [2] | Potency [3] | Potency [4] | activity change, positive = activation [5] -2.02% | Potency [6] | Potency [7] | Potency [8] | Potency [9] | Potency [10]

CCc1cccc(CC)c1NC(=O)C(=O)O
inactive: Potency [1] | outcome [2] | Potency [3] | Potency [4] | activity change, positive = activation [5] -1.7% | Potency [6] | Potency [8] | Potency [9] | Potency [10]

Cc1cnccn1
inactive: Potency [1] | outcome [2] | Potency [3] | Potency [4] | activity change, positive = activation [5] -1.47% | Potency [6] | Potency [7] | Potency [8] | Potency [9] | Potency [10]

C=CC/C=C/C/C=C/C/C=C/C
inactive: Potency [1] | outcome [2] | Potency [3] | Potency [4] | activity change, positive = activation [5] 3.56% | Potency [6] | Potency [7] | Potency [8] | Potency [10]

CCC(C)C(=O)OC (configuration not stated)
inactive: Potency [1] | outcome [2] | Potency [3] | Potency [4] | activity change, positive = activation [5] -4.99% | Potency [6] | Potency [7] | Potency [8] | Potency [10]

Cn1cccc1
inactive: Potency [1] | outcome [2] | Potency [3] | Potency [4] | activity change, positive = activation [5] -4.51% | Potency [6] | Potency [7] | Potency [8] | Potency [10]

CC1CCCCN1CCCOC(=O)c1ccc(OC2CCCCC2)cc1 (configuration not stated)
active: Potency [4] 11.9 µM | Potency [7] 21.3 µM
inactive: Potency [1] | outcome [2] | Potency [3] | activity change, positive = activation [5] -35.8% [at 42.5 µM] | Potency [8]

CCNc1nc(NC(C)CC)nc(OC)n1 (configuration not stated)
inactive: Potency [1] | outcome [2] | Potency [3] | Potency [4] | activity change, positive = activation [5] 10.4% | Potency [6] | Potency [7] | Potency [8] | Potency [9] | Potency [10]

CCCCOCC
inactive: Potency [1] | outcome [2] | Potency [3] | Potency [4] | activity change, positive = activation [5] -0.464% | Potency [6] | Potency [8] | Potency [9] | Potency [10]
